# Assay results published in PubChem BioAssay AID686940 (The Scripps Research Institute Molecular Screening Center, 2013).
# Hit rate of the full screen: of about 370,000 compounds, about 2,600 (0.7%) were called active.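 How the source made its calls: active means inhibition above a per-plate cutoff, mean inhibition of test wells between control levels plus 3 SD (cut at about 38% in these data); inactive means the rest.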 This excerpt belongs to a sample that is enriched for actives.
# Biological target: COUP transcription factor 2 (Homo sapiens) (UniProt P24468)
# Assay: COUP-TFII reporter suppression in human cells – cell-based, luciferase reporter, HEK293T, luminescence, primary screen (AID 686940);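 further: cells cotransfected with COUP-TFII expression vector driving the NGFI-A reporter; 0% = median of COUP-TF2 test wells and 100% = reporter-only cells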
# Details: HEK293T NGFI-A luciferase reporter, at 8.6 µM, hits give high values
# Sequence of COUP transcription factor 2 (Homo sapiens) (P24468 whole entry, looked up): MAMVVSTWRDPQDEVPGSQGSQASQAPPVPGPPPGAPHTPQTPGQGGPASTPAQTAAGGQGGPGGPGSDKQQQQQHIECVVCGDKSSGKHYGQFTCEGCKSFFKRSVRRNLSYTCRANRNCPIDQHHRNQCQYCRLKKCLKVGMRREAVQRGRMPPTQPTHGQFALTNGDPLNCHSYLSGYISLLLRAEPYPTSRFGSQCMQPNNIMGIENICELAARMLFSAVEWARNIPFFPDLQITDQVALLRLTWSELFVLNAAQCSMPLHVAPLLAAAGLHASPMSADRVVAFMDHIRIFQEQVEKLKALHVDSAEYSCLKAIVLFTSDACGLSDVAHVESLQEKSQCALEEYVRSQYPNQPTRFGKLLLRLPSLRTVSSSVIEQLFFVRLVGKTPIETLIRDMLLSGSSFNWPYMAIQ
row,SMILES,inhibition
1,O=C(c1ccco1)N(Cc1nc2ccccc2c(=O)[nH]1)C1CCCC1,-0.35% (inactive)
2,COc1cc(CC(=O)Nc2nc(-c3ccc(F)c(F)c3)cs2)cc(OC)c1OC,64.1% (active)
3,COc1ccc(C2(CNC(=O)Cc3ccc(OC)c(OC)c3)CCCC2)cc1,-3.38% (inactive)
4,COc1ccc2c(c1)CN1CN(CCc3ccccc3)S(=O)(=O)CC21 (stereo not given),16% (inactive)
5,COc1ccc(S(=O)(=O)N2C[C@H]3CON(C)[C@H]3C[C@H]2c2cccc(Br)c2)cc1,10.7% (inactive)
6,O=C(NCCSCc1ccccc1)c1ccc(Cl)c(S(=O)(=O)N2CCOCC2)c1,11% (inactive)
7,Cc1cc(C(=O)NN=C/C=C/c2ccco2)n[nH]1,-13.9% (inactive)
8,Cc1ccc(NC(=S)NNC(=O)CSc2nnc(SCc3ccccc3Cl)s2)cc1,9.26% (inactive)
9,O=C(Nc1ccc(CN2CCOCC2)cc1)c1cc(Cl)ccc1Cl,5.94% (inactive)
10,CCCNC(=O)C1(C)CCN1C(=O)Cc1ccc(-c2ccccc2)cc1 (stereo not given),27.8% (inactive)
11,CN(C)S(=O)(=O)c1ccc(C(=O)NCC(C)(C)N2CCOCC2)cc1,15.8% (inactive)
12,CN1[C@H](Cc2ccccc2)COc2cccc(N3CCSCC3)c2S1(=O)=O,5.38% (inactive)
13,CCOC(=O)[C@]12CCCCC/C=C\1N(Cc1ccc(OC)cc1)C(=O)[C@H]2CC(=O)NCc1ccc(C)o1,-9.71% (inactive)
14,N#CCC[C@H]1CC[C@]2(CCCN(Cc3ccc(Cl)cc3)C2)O1,1.96% (inactive)
15,O=C1CC[C@@H](COc2ccc3[nH]cc(-c4ccccc4)c3c2-c2ccccc2)N1,-9.36% (inactive)
16,COc1ccc(C2Nc3ccccc3C(=O)N2Cc2cccs2)cc1COc1c(C)cccc1C (stereo not given),14% (inactive)
17,O=C1NC[C@@H](Cc2ccc(O)cc2)N(CCc2cccc(F)c2)C1=O,48.2% (active)
18,Cn1c(CNC(=O)c2ccco2)nnc1SCC(=O)N1CCN(c2ccccc2)CC1,-5.83% (inactive)
19,Fc1ccc2nc(COCc3nc4ccc(F)cc4[nH]3)[nH]c2c1,-29.3% (inactive)
20,CCc1cc2c(SCC(=O)Nc3ncc(Cl)c(C)c3Cl)ncnc2s1,12.8% (inactive)
21,COc1cccc2c1C(=O)c1c(O)c3c(c(O)c1C2=O)CC(O)(C(C)=NNC(=O)c1ccc(Cl)c(Cl)c1)CC3OC1CC(N)C(O)C(C)O1 (stereo not given),52.1% (active)
22,C=C1C(C(C)C)N(C)C2=NC(c3ccccc3)CC(=O)N12 (stereo not given),-5.15% (inactive)
23,CCc1ccccc1OCC(=O)Nc1ccc(C)c(S(=O)(=O)N2CCCCCC2)c1,16.9% (inactive)
24,CCOC(=O)C1(CCOc2ccccc2)CCN(Cc2cc(OC)cc(OC)c2)CC1,43.4% (active)
25,COc1cc(/C=C/C(=O)N2CCc3ccccc3C2)cc(OC)c1OC,-52.5% (inactive)
26,Cc1ccc(Cn2cc(COC(=O)N(C)Cc3ccccc3)nn2)cc1,4.98% (inactive)
27,N[C@@H](Cc1ccccc1)C(=O)N1CCC[C@@H]1C(=O)N1CCC2CCN(S(=O)(=O)c3ccccc3)CC21 (stereo not given in full),2.4% (inactive)
28,Cc1c(C(C)c2ccccc2O)[nH]c2ccccc12 (stereo not given),13.6% (inactive)

row,SMILES,inhibition
1,COC(=O)[C@]12C[C@H](CC(=O)NCCc3ccccc3OC)C(=O)N(Cc3ccco3)C1=C[C@H](C(C)C)O[C@@H]2C1CC1,3.03% (inactive)
2,c1ccc(Cc2ccc(OCCn3ccnc3)cc2)cc1,54.5% (active)
3,CSc1nccc(NC(=O)c2ccc(C(C)(C)C)cc2)n1,64.5% (active)
4,COC(=O)[C@]1(C#N)CC(=O)N(CC2CCCCC2)[C@@H]1c1ccccc1,-5.14% (inactive)
5,COC(=O)c1ccccc1NC(=O)CSc1n[nH]c(-c2ccncc2)n1,8.9% (inactive)
6,COc1ccc(C#CCNCc2ccc(OC)cc2OC)cc1,-3.51% (inactive)
7,Cc1ccc(S(=O)(=O)N2CCCCC2)cc1C(=O)N(C)CC(=O)Nc1cccc(F)c1,-3.43% (inactive)
8,CC1(C)CC(N2CCN(C(c3ccccc3)c3ccccc3)CC2)=CC(=[N+]2CCCCC2)C1,85.2% (active)
9,Cc1ccc(C2=CCN(C)C(=O)N2c2ccc(Cl)cc2)cc1,-1.56% (inactive)
10,C=CCN1C(=O)[C@@H](CC(=O)NCC2CCCCC2)[C@]2(C(=O)OC)CCCCC=C12,2.77% (inactive)
11,Cc1ccc2nc(-c3ccc(Br)cc3)cn2c1,46.6% (active)
12,Cc1ccc(NC(=O)COc2coc(CN3CCc4ccccc4C3)cc2=O)cc1Cl,8.3% (inactive)
13,O=C(c1cc(C(=O)N2CCN(c3ccc(F)cc3)CC2)cc([N+](=O)[O-])c1)N1CCN(c2ccc(F)cc2)CC1,58.1% (active)
14,CN(C)CC(=O)N[C@@H]1C[C@@H]2O[C@H](CO)CC[C@@H]2O[C@@H]1CCc1ccc(C#Cc2ccccc2)cc1,27.3% (inactive)
15,CC(=O)Nc1ccc(S(=O)(=O)N2CCC(C(=O)NC3CC3)CC2)cc1,-8.71% (inactive)
16,CCCOc1ccc(Cc2c(Cl)nc(SC)nc2NC)cc1,46.9% (active)
17,CCCC[C@H](C(=O)N(CC)c1ccccc1)[C@@H](O)c1ccc2ccccc2c1,-0.42% (inactive)
18,O=C1NC[C@H](CCCCN2C[C@H](Cc3ccc(O)cc3)N(CCc3ccccc3)C(=O)C2=O)N(CCc2ccccc2)C1=O,-1.56% (inactive)
19,COc1ccc(-n2c(C)cc(C(=O)CSc3nnc(-c4cccs4)o3)c2C)cc1,54.9% (active)
20,CC(c1ccc(N)cc1)c1cn(C)c2ccccc12 (stereo not given),-16.2% (inactive)
21,Cc1ccc(NC(=O)c2cc(C)nn2-c2ccccc2)c(C)c1,-0.68% (inactive)
22,COc1ccc(C(=O)OCCN(C)C2CN(Cc3cn(Cc4cccc(C)c4)nn3)S(=O)(=O)C2)cc1OC (stereo not given),-14.5% (inactive)
23,Cc1ccc(-c2nc3c(C)cc(Br)cn3c2Cc2ccccc2)cc1,-5.6% (inactive)
24,CC(=O)Oc1ccc(C(=O)Nc2nccs2)cc1,-23.1% (inactive)
25,Cc1ccc(-c2cn3cc(C)ccc3n2)cc1,73% (active)
26,O=C(O)c1ccc(NC(=O)c2ccc(COc3ccc(Cl)cc3)o2)cc1,-7.9% (inactive)
27,S=c1c2[nH]cnc2ncn1CCSc1ncnc2nc[nH]c12,3.01% (inactive)
